# Bioassay records as filed in PubChem BioAssay.
# Shown are actives, neighbours in structure and some others; about 18% of the full set was active somewhere.
# DT40 TDP1 no CPT – qHTS for Inhibitors of human tyrosyl-DNA phosphodiesterase 1 (TDP1): qHTS in cells in absence of CPT | AID 686978, 2013 | Potency, µM (series often up to 46.2 µM), inactives show at the top dose activity change, negative = growth inhibition, most hits filed as inhibitors | 420,000 tested, 15% active | DT40 Tdp1-/- hTDP1 cells, no CPT, ATP luminescence, 48 h; also: potency is read from the fitted curve at half-maximal effect; nearly all actives have a fitted effect of over 55% in size
#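 Chicken DT40 Tdp1-/- cells complemented with human TDP1, screened without camptothecin (DMSO vehicle only), 400 cells/well. Compounds pin-transferred, cells incubated at 37 °C for at least 48 hr. Growth read as ATP-dependent luminescence (CellTiter-Glo, 30 min at RT).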
# IL1B secr inh – inflammasome signaling inhibition, IL-1 beta readout. THP-1 LPS/ATP IL-1B secretion, AlphaLISA, 16 h; stronger effect = lower value. activity change, % at 57.5 µM. 360,000 tested, 4.7% active; in the data active = activity change below about -50%; inconclusive = mostly about -30% to -49%
#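 Secreted IL-1B measured by AlphaLISA bead assay after 16 h compound exposure of THP-1 cells; compounds (final up to 57.5 uM) added 1 h before LPS (250 ng/mL) and ATP (1.25 mM) stimulation; lower signal means less secretion.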
# TDP1 inh – inhibitors of human tyrosyl-DNA phosphodiesterase TDP1 | recombinant TDP1, AlphaScreen DNA substrate cleavage | AID 485290 | 350,000 tested, 0.28% active | Potency, µM (doses to about 130 µM), for the others: top-dose activity change, negative = inhibition, hits mostly inhibitors | Q9NUW8; also: potency is read from the fitted curve at half-maximal effect; nearly all actives have a fitted effect of over 40% in size
#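 Recombinant human Tdp1 (E. coli-expressed, 1 nM final) preincubated with compounds 15 min at room temperature, then 5'-biotin/3'-phosphotyrosine-FITC DNA substrate (15 nM final) added for 5 min. AlphaScreen beads (10 ug/ml final) added 10 min; cleavage lowers signal.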
# DT40 TDP1 CPT – DT40-hTDP1 cell growth loss with CPT; chicken DT40 Tdp1-/-;hTDP1 cells + 20 nM CPT, ATP luminescence, 48 h; Potency, µM (titrated, usually from 46.2 µM), inactives show top-dose activity change, negative = growth inhibition, actives largely listed as inhibitors; 420,000 tested, 12% active; also: potency is read from the fitted curve at half-maximal effect; nearly all actives have a fitted effect of over 55% in size
#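 Chicken DT40 Tdp1-/- cells stably complemented with human TDP1 were seeded at 400 cells/well in medium containing 20 nM camptothecin, exposed to pin-transferred compounds, and grown at 37 °C for at least 48 hr. Viability was read as ATP luminescence.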
# Six1-Eya2 inh – blocks human Six1 binding to Eya2. activity change, % (no concentration beside the values). 360,000 tested, 0.56% active. AlphaScreen GST-Six1/His-Eya2 binding, biochemical; stronger effect = lower value. AID 651725; in the data active = activity change below about -65%; inconclusive = mostly about -30% to -63%
#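 Compounds are tested against tagged Six1 and Eya2 proteins bridged by glutathione donor and nickel acceptor beads; after a one-hour incubation at 37 °C without light, AlphaScreen emission is recorded.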
# CtBP-E1A inh – CtBP/E1A binding inhibition. AlphaScreen GST-E1A/His-CtBP binding, 1536-well; stronger effect = lower value. activity change, % (concentration not given with the values). 340,000 tested, 0.49% active. AID 651724; in the data active = activity change below about -65%; inconclusive = mostly about -30% to -63%
#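 In 5 uL wells, 23 nL compound meets equimolar GST-E1A and His-CtBP (5X stock 125 nM each) for 2 h, 37 °C. Beads (5X, 50 ug/mL) then 1 h, 37 °C, dark.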
# An asterisk follows results filed as active; u = inconclusive; x = not tested or not shown; [ ] = dose if it differs, or a comment. Unless noted, calls follow the shape of the dose curve; as a rule, active = well fitted curve in the direction sought with a large enough effect; inconclusive = small, poorly fitted or top-dose-only effect, or another doubt; inactive = no such curve, though single readings can be large; an effect the other way counts as inactive or inconclusive. % is scaled to controls: 0 for no effect and ±100 for the full control effect.
SMILES,DT40 TDP1 no CPT,IL1B secr inh,TDP1 inh,DT40 TDP1 CPT,Six1-Eya2 inh,CtBP-E1A inh
O=C(O)c1cccc(S(=O)(=O)N2CCOCC2)c1,1%,5,9%,-23%,7,12
Cc1ccc(C(O)c2ncc(-c3ccccc3C)[nH]2)cc1 (configuration not stated),-10%,-2,x,-27%,-4,-24
COc1ccccc1N1CCN(CC(C)N(C(=O)C2CCCCC2)c2ccccn2)CC1 (configuration not stated),u,8,x,-23%,2,-2
CCCn1c(N)c(C(=O)CSc2nnc(-c3ccco3)n2Cc2ccccc2)c(=O)[nH]c1=O,u,0,-2%,-2%,-8,-5
CCC(Sc1nc2ccccc2c(=O)n1CCc1ccc(OC)c(OC)c1)C(=O)N(CC)CC (configuration not stated),6.5µM*,x,3%,6.5µM*,x,x
O/N=C/c1ccccc1OCc1ccc(Cl)cc1,0%,-96*,6%,-3%,4,-1
COc1ccccc1NC(=O)C1=C(C)Nc2nc3ccccc3n2C1c1cccc(Br)c1 (configuration not stated),u,x,10%,u,x,x
CC12CC3(C)CC(C)(C1)CC(C(=O)NC1=NCCS1)(C2)C3,u,23,x,23µM*,5,1
COCCCn1c2nc3ccccc3nc2c2c(=O)n(Cc3cccs3)cnc21,x,x,6%,x,x,x
COc1ccc(N2CCN(S(=O)(=O)c3ccc(-c4ccno4)cc3OC)CC2)cc1,-27%,x,7%,-11%,x,x
COc1ccc(S(=O)(=O)Nc2ccccc2OC)cc1C,-25%,-1,4%,-6%,9,10
CCC/C(O)=C1\C(=O)CCCC1=NCCc1ccc(OCC)c(OCC)c1,u,73,5%,-10%,6,5
CC(=O)c1ccc(-c2ccc3c4c(ccc3c2)OC(CNC(=O)C(C)N2CCOCC2)C4)s1 (configuration not stated),7.3µM*,x,x,u,x,x
Cc1ccc2cc(C(c3nnnn3C3CCCC3)N(Cc3cccnc3)Cc3ccco3)c(=O)[nH]c2c1 (configuration not stated),u,u,7%,u,0,48
N#C/C(=C\c1ccccc1OCc1ccc(C(=O)O)cc1)C(=O)Nc1ccc(O)cc1,-15%,u,2%,2%,-4,x
N#C/C(=C\C1=C(N2CCOCC2)C(=C\c2ccc(Cl)cc2)/CC1)C(=O)Nc1ccccc1F,12µM*,16,8%,16µM*,-19,0
COc1cccc(C2=CC(=O)C(C(C)(C)C)N2C(C)(C)C)c1 (configuration not stated),21µM*,16,x,u,0,-1
Cc1ccccc1Oc1ccc(Oc2ccccc2C)nn1,-23%,7,4%,-20%,5,0
Fc1ccc(CCNc2ncnc3[nH]ncc23)cc1,16µM*,1,x,u,-1,12
CC1(C)OC2C(CO)OC(n3cnc4c(=O)[nH]c(N)nc43)C2O1 (configuration not stated),-5%,x,6%[56.1 µM],-3%,x,x
Oc1ccc(Cl)cc1C1C=C(c2ccc3c(c2)OCO3)NC(c2ccc(Cl)cc2)N1 (configuration not stated),6.3µM*,x,2%,4µM*,x,x
Cc1nn(-c2ccccc2)c(N)c1Sc1ccc([N+](=O)[O-])cc1,15µM*,u,0%,u,-11,-9
Cc1ccccc1N=C(NO)c1cccnc1,22%,-5,x,-1%,3,2
O=C(Nc1cc(Cl)cc(Cl)c1)C1CCCC1,u,18,0%,u,19,22
C=CCn1c(SCC(=O)Nc2cc(C)on2)nc2sc(C)c(C)c2c1=O,6.5µM*,-12,4%,u,3,x
SMILES,DT40 TDP1 no CPT,IL1B secr inh,TDP1 inh,DT40 TDP1 CPT,Six1-Eya2 inh,CtBP-E1A inh
CCN(CCn1cccn1)C(=O)c1cc(COc2c(F)cccc2F)on1,-17%,1,8%,3%,41,0
CN(C)CCCNC1=CC(=O)CC(c2ccccc2)C1 (configuration not stated),-7%,-3,3%,3%,-1,-2
C/C(=N\Nc1cc(C)nc(-c2ccccc2O)n1)c1ccccc1O,13µM*,7,4%,-86%,1,-2
Cc1cccc(NC(=O)c2sc3nc4c(cc3c2N)CCCCCC4)c1C,0.65µM*,x,x,1.5µM*,x,x
Cc1ccc2c(c1)cc(C(=O)NCc1ccccc1)n2C,-10%,10,1%,20%,2,-23
Cc1ccc2nc(SCc3nc4ccccc4c(=O)[nH]3)[nH]c2c1,21µM*,-98*,5%,u,0,2
Cc1ccccc1Cn1c(=O)n(Cc2ccco2)c(=O)c2ccccc21,u,0,2%,15µM*,5,-5
CCOC(=O)c1csc(N/N=C2\CCCc3ccccc32)n1,16µM*,15,x,u,-3,x
CCn1c2ccccc2c2cc(Nc3cc(C)nc4ncnn34)ccc21,0.58µM*,115,5%,0.92µM*,-1,-6
Nc1cn(C2OC(CO)C(O)C2O)c(=O)[nH]c1=O (configuration not stated),0%,30,56µM*,-4%,0,-3
Cc1nn(S(=O)(=O)c2ccc(Cl)cc2)c(C)c1S(=O)(=O)N1CCCCCC1,-14%,x,-2%,1%,x,x
COc1ccc(N2CCN(C(=O)CCc3ccccc3OC)CC2)cc1,u,-10,x,u,-12,x
NCCCn1c(C(=O)c2ccc(Cl)cc2)c2ccc([N+](=O)[O-])cc2[n+]1[O-],4.1µM*,-60*,6%,4.1µM*,-4,-15
Cc1ccc(/C=N/NC(=O)c2cc(-c3ccccc3)nc3ccccc23)o1,9.2µM*,41,5%,18µM*,-22,-28
CC(=O)c1ccc(NC(=S)Nc2ccn(Cc3ccc(Br)cc3)n2)cc1,-4%,-18,3%,2%,-7,0
Cc1[nH]c2ccccc2c1/C=C/c1c(C)[nH]c2ccccc12,10µM*,x,x,11µM*,x,x
